How the values were obtained:
Conditions in all cases: concentration: 1 μM, replicates: in singlicate; n = 1
[1] = system: CSNK1G1
[2] = system: CSNK1G2
[3] = system: CSNK1G3
[4] = system: CSNK2A1
[5] = system: CSNK2A2
[6] = system: T1, CTK
T1 construct: gene MATK

[7] = system: DAPK1
[8] = system: DAPK2
[9] = system: DAPK3
[10] = system: T2, DCAMKL1
T2 construct: gene DCLK1
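Note: KINOMEscan kinase panel screen.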

Row | Structure (SMILES) | %Inh [1] [%] | %Inh [2] [%] | %Inh [3] [%] | %Inh [4] [%] | %Inh [5] [%] | %Inh [6] [%] | %Inh [7] [%] | %Inh [8] [%] | %Inh [9] [%] | %Inh [10] [%]
1 | Cc1cccc(Nc2nc(NCCN)ncc2C(N)=O)c1 [GSK1292139] | 6 | 0 | 26 | 34 | 29 | 0 | 52 | 25 | 38 | 16
2 | Cc1ccc(C)c(NC(=O)Nc2ccc(C)c(-c3ccc(C(=O)Nc4ccncc4)cc3)c2)c1 [GSK1398473] | 3 | 15 | 32 | 15 | 0 | 0 | 26 | 0 | 2 | 13
3 | O=C(Nc1n[nH]c2nc(-c3cccc(O)c3)ccc12)C1CC1 [SB-711805] | 6 | 0 | 25 | 52 | 82 | 0 | 17 | 0 | 23 | 17
4 | COC(=O)Nc1nc2ccc(Oc3ccc(NC(=O)Nc4cc(C(F)(F)F)ccc4F)cc3)cc2[nH]1.Cl [GW654607] | 0 | 0 | 24 | 0 | 2 | 0 | 2 | 0 | 11 | 16
5 | Cc1ccc(O)cc1Nc1ccnc2cc(-c3ccc(CN4CCCCC4)o3)ccc12 [GW557777] | 6 | 5 | 7 | 0 | 0 | 27 | 16 | 3 | 1 | 25
6 | Cc1nn2c(=O)cc(N3CCO[C@H](C)C3)nc2n1Cc1cccc(Cl)c1Cl [GSK2373693] | 10 | 0 | 26 | 50 | 63 | 0 | 37 | 54 | 94.7 | 0
7 | COc1cccc(-c2nc(-c3ccccc3)[nH]c2-c2ccncc2)c1 [SB-610250] | 0 | 0 | 22 | 0 | 0 | 0 | 0 | 0 | 19 | 14
8 | O=C1NC(=O)C(c2ccccc2Cl)=C1Nc1cccc(Cl)c1 [SB-342409] | 14 | 0 | 26 | 0 | 0 | 24 | 0 | 0 | 15 | 13
9 | N#CC1(c2cccc(C(=O)Nc3cccc(Oc4ccc5nc(NC(=O)C6CC6)sc5n4)c3)c2)CC1 | 0 | 7 | 0 | 0 | 0 | 0 | 0 | 44 | 13 | 3
10 | Nc1ncc(-c2ccc3nccc(-c4ccncc4)c3c2)cc1S(=O)(=O)N1CCCCC1 [GSK1693850] | 0 | 18 | 33 | 2 | 0 | 0 | 11 | 26 | 30 | 15
11 | N#Cc1cnc2cc(-c3cnc(CNCCN4CCOCC4)s3)ccc2c1Nc1ccc(Oc2ccccc2)cc1 [GW664114] | 19 | 0 | 25 | 0 | 5 | 26 | 26 | 0 | 2 | 19
12 | CC(C)c1nc(-c2cccc(NS(=O)(=O)c3c(F)cccc3F)c2)c(-c2ccnc(Nc3ccc(N4CCOCC4)nc3)n2)s1.Cl [GSK1723980] | 2 | 0 | 0 | 2 | 0 | 37 | 3 | 0 | 0 | 11
13 | COc1cccc(CC(=O)N2CCc3cc(-c4cn(C)c5ncnc(N)c45)ccc32)c1 [GSK2608899] | 23 | 5 | 29 | 14 | 15 | 0 | 2 | 0 | 21 | 26
14 | Cc1ccc(NC(=O)c2ccnc(N3CCCCC3)c2)cc1-c1ccc(C(=O)NCC2CC2)cc1 [GW775610] | 0 | 20 | 0 | 0 | 0 | 25 | 100 | 0 | 12 | 0
15 | Cn1cc(-c2ccc3c(c2)CCN3C(=O)Cc2cc(F)cc(F)c2F)c2c(N)ncnc21 [GSK2634140] | 23 | 8 | 18 | 12 | 0 | 0 | 0 | 0 | 0 | 0
16 | O=C(Nc1n[nH]c2cc(-c3cccs3)ccc12)C1CC1 [SB-731284] | 0 | 0 | 0 | 62 | 80 | 45 | 12 | 2 | 3 | 12

Row | Structure (SMILES) | %Inh [1] [%] | %Inh [2] [%] | %Inh [3] [%] | %Inh [4] [%] | %Inh [5] [%] | %Inh [6] [%] | %Inh [7] [%] | %Inh [8] [%] | %Inh [9] [%] | %Inh [10] [%]
17 | CN1CCN(Cc2ccc(NC(=O)Nc3ccc(N(C)c4ccnc(Nc5ccc(CS(C)(=O)=O)cc5)n4)cc3)cc2)CC1.Cl [GW827654] | 0 | 0 | 0 | 100 | 22 | 16 | 8 | 0 | 0 | 44
18 | CC(C)NCC(Cc1ccccc1)NC(=O)c1cc(Br)c(-c2ccnc3[nH]ccc23)s1.Cl.Cl (centres unmarked) [GSK1383281] | 13 | 14 | 29 | 59 | 46 | 0 | 18 | 0 | 37 | 34
19 | CS(=O)(=O)c1cccc(CNc2nc(Nc3ccc4c(c3)CCC(=O)N4)ncc2C(F)(F)F)c1 | 0 | 4 | 0 | 17 | 51 | 0 | 0 | 0 | 11 | 36
20 | Nc1cccc(-c2ccc3c(N)n[nH]c3c2)c1 [GSK2193613] | 13 | 0 | 18 | 27 | 61 | 0 | 0 | 6 | 4 | 13
21 | Fc1cc(Cl)ccc1Nc1ccnc2cc(-c3ccc(CN4CCOCC4)o3)ccc12 [GW560109] | 7 | 0 | 7 | 0 | 86 | 28 | 0 | 0 | 10 | 12
22 | CC(=O)Nc1cn2nc(Oc3cccc(NC(=O)c4cccc(C(F)(F)F)c4)c3)ccc2n1 | 3 | 0 | 41 | 0 | 0 | 0 | 0 | 1 | 6 | 20
23 | Cc1cc(-c2ccnc(Nc3cccc(C#N)c3)n2)cc(C)c1O [GSK1440913] | 17 | 12 | 55 | 40 | 46 | 4 | 20 | 9 | 5 | 8
24 | CCNC(=O)/C=C/c1n[nH]c2cc(Sc3ccccc3C(=O)NC)ccc12 | 13 | 0 | 13 | 24 | 0 | 6 | 13 | 8 | 15 | 0
25 | CC(C)c1nc(-c2ccc(F)c(NS(=O)(=O)c3c(F)cccc3F)c2)c(-c2ccnc(Nc3ccc(N4CCOCC4)nc3)n2)s1 [GSK1804250] | 7 | 4 | 12 | 10 | 0 | 30 | 14 | 5 | 20 | 12
26 | Cc1ccc(NC(=O)c2ccc(Cl)c(Cl)c2)cc1-c1ccc(C(=O)Nc2ccncc2)cc1 [GSK1398460] | 12 | 16 | 36 | 0 | 2 | 0 | 11 | 0 | 18 | 22
27 | COc1cc(Nc2ccnc3cc(-c4ccncc4)ccc23)cc(OC)c1OC.Cl [GW494610] | 0 | 0 | 7 | 7 | 0 | 0 | 0 | 0 | 9 | 0
28 | Cl.O=C(Nc1ccc(Oc2ccc3[nH]c(NC(=O)c4ccco4)nc3c2)cc1)Nc1cc(C(F)(F)F)ccc1F [GW683134] | 0 | 0 | 7 | 9 | 0 | 6 | 3 | 0 | 20 | 19
29 | NCCC(NC(=O)c1cc(Br)c(-c2ccnc3[nH]ccc23)s1)c1ccccc1.O=C(O)C(F)(F)F.O=C(O)C(F)(F)F (centres unmarked) [GSK1307810] | 83 | 99 | 99.2 | 98.9 | 94.7 | 0 | 6 | 28 | 29 | 25
30 | CCNc1nccc(-c2c(-c3ccc(F)cc3)ncn2C2CCN(C)CC2)n1 | 7 | 1 | 0 | 44 | 17 | 100 | 24 | 15 | 10 | 13
31 | CN(C)CCOc1ccc(-c2cc(-c3ccc(Cl)c(O)c3)c(-c3ccncc3)[nH]2)cc1.Cl.Cl [SB-684387] | 36 | 0 | 37 | 24 | 32 | 3 | 14 | 0 | 22 | 21
32 | COc1cccc2c(-c3ccncc3)c(-c3ccc(F)cc3)nn12 [GW468513] | 10 | 14 | 31 | 11 | 12 | 8 | 0 | 0 | 21 | 0
